“And” between values parts separate entries of the source, which are not always exact repeats. Equal values may be shown once. Hit rate of the full screen: of about 310,000 compounds, about 1,200 (0.39%) were called active. Not all results are given here. Potency and affinity values are given separately. Values without a mark were called inactive. No rule for the calls is given here.

This experiment deals with Large T antigen (Simian virus 40) (UniProt P03070). The experiment is described as follows: TAg ATPase/helicase activity blockers – biochemical (AID 1903). Particulars: SV40 large T antigen ATPase/helicase inhibition assay; at 20 µM; active compounds read high.
Sequence of Large T antigen (Simian virus 40) (P03070 whole entry, looked up): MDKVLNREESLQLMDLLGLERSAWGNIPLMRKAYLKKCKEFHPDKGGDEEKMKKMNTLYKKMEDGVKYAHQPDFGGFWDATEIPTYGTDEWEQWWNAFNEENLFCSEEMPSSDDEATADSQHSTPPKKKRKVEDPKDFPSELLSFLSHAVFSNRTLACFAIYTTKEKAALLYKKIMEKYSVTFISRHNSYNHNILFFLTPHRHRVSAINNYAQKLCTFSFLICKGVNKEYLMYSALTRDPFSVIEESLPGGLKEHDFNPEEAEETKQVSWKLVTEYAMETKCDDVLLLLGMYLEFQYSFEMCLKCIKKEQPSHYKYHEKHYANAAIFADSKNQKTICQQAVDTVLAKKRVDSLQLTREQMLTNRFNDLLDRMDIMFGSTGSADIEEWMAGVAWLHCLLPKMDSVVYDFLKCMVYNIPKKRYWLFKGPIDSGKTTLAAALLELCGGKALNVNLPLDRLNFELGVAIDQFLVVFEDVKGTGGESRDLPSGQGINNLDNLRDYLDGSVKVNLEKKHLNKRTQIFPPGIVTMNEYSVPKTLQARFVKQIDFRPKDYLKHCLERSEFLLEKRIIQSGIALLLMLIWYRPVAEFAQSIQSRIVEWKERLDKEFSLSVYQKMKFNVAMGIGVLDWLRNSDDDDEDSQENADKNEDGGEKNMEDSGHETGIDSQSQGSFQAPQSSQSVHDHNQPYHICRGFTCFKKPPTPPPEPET
In the case of `Cc1nc2ccccc2c(=O)n1-c1ccc(NS(=O)(=O)c2ccccc2)cc1`, the inhibition is -1.73%.

In the case of `NC(=O)C1CCN(C(=O)c2cccc3ccccc23)CC1`, the inhibition was 16.8%.

Turning to `CCOC(=O)CC1C(=O)NCCN1C(=O)c1ccc(Cl)cc1Cl` (centres undefined), the inhibition is 3.58%. For the compound `Fc1ccc(C2c3cccn3CCN2C(=S)Nc2cccc(F)c2)cc1` (centres undefined), the inhibition was 6.14%. Consider `Cn1c(=O)c(C(=O)CN2CCN(S(=O)(=O)c3ccccc3)CC2)c(N)n(Cc2ccccc2)c1=O`, for which the inhibition was 2.73%. Regarding `COC(=O)C1C(=O)c2c([nH]c(C(=O)OC3CCCCC3)c2C)CC1C` (centres undefined), the inhibition was 0.84%. To `O=C1OC(c2ccc3c(c2)OCO3)N(C(=O)c2ccc(Cl)c(Cl)c2)c2ccccc21` (centres undefined) belongs 10.3%; to `CCCC(=O)N(c1ccc2oc(=O)sc2c1)S(=O)(=O)c1ccccc1`, 22.9%. For `COc1ccc(C(CNC(=O)COc2ccccc2)N2CCOCC2)cc1` (centres undefined), the inhibition was 5.3%. Then `CCCc1cc(=O)[nH]c(SCCCCN2C(=O)c3ccccc3C2=O)n1`, with 16.4%; and `O=C(/C=C/c1ccc(O)cc1)c1c(O)cc(O)cc1O`, with 3.62%. `CC(C)c1ccc(/C=C/C(=O)O)cc1`: the inhibition is 15.3%. In the case of `CC(Nc1ccc2c(c1)OCCO2)C(=O)N1c2ccccc2CC1C` (centres undefined), the inhibition is 16.6%. To `CC1Cc2ccccc2N1CC(=O)Nc1ccc(N2CCOCC2)cc1` (centres undefined) belongs 27%. For `c1ccc(-c2ccc3c(c2)NC(C2Nc4cc(-c5ccccc5)ccc4O2)O3)cc1` (centres undefined), the inhibition is 19.8%. For the compound `O=C1CCNc2ccc(-c3ccccc3)cc21`, the inhibition was 5.5%. In the case of `Nc1cccc2c1C(=O)N(Cc1cccc(Cl)c1)C2=O`, the inhibition is 1.68%. Then `O=C1c2ccccc2C(=O)N1Cc1cc(Cl)c(O)c([N+](=O)[O-])c1`, with 6.24%. To `O=C(c1cccs1)N1CCCC(N2CCN(c3ccc(F)cc3)CC2)C1` (centres undefined) belongs 7.59%. `Cn1c(=O)n(Cc2ccccc2F)c2ccccc21`: the inhibition is 9.44%. As to `Nc1nc(O)c(N=Nc2ccc(S(N)(=O)=O)cc2)c(=O)[nH]1`, the inhibition is -12.8%.

As for `NS(=O)(=O)c1ccc(N=Nc2ccc(O)c3ncccc23)cc1`, the inhibition is 13.3%. Then `COc1ccc2[nH]c(=O)c(CN(CCO)S(=O)(=O)c3ccc4c(c3)OCCO4)cc2c1`, with -3.52%; and `O=[N+]([O-])c1cc(Cl)c(O)c2ncccc12`, with 14.7%. With `O=[N+]([O-])c1ccc(O)c2ncccc12`, the inhibition is -8.5% and 12.1%. As for `COCc1cc(SC2CCCCC2)nc(C)n1`, the inhibition was 10.5%. As for `O=C(CSc1nc2[nH]ncc2c(=O)[nH]1)Nc1nccs1`, the inhibition was 12.6%.

Regarding `CCN(CC1CCCO1)C(=O)CCc1nnc(CCc2ccc(OC)cc2)o1` (centres undefined), the inhibition is 0.66%. Regarding `O=C1CCC(=O)N1c1nc2nc(-c3ccccc3)cc(-c3ccccc3)n2n1`, the inhibition was 3.94%. Regarding `Cc1ccc(S(=O)(=O)N2CCN(CC(=O)Nc3ccc(N4CCOCC4)cc3)CC2)cc1C`, the inhibition is 10.9%. To `O=C(CN1CCN(c2ccc(O)cc2)CC1)Nc1cc(S(=O)(=O)N2CCCCC2)ccc1Cl` belongs 28.7%. With `O=S(=O)(c1ccc(NC(=S)N2CCN(c3ccccc3F)CC2)cc1)N1CCOCC1`, the inhibition was 11.6%. For the compound `COc1ccccc1N1CCN(C(=S)Nc2ccc(S(=O)(=O)N3CCOCC3)cc2)CC1`, the inhibition is -0.03%.

In the case of `CN1CCN(CC(=O)Nc2cc(S(=O)(=O)N3CCOCC3)ccc2Cl)CC1`, the inhibition is 8.7%.

`CC(=O)N1CCN(CC(=O)Nc2cc(S(=O)(=O)N3CCOCC3)ccc2C)CC1`: the inhibition is 10.5%. For the compound `CC(NC(=O)Cn1c(NCCO)nc2ccccc21)c1ccccc1` (centres undefined), the inhibition was -0.56%. Take `CCOc1ccc(C(=O)NC(C(=O)NCc2ccccc2OC)C(C)C)cc1` (centres undefined): the inhibition was 20.8%. Consider `Cc1ccc(CNC(=O)c2ccccc2NC(=O)CN2CC(C)OC(C)C2)cc1` (centres undefined), for which the inhibition is 2.54%.

Take `Cc1ccc(S(=O)(=O)N(C)C)cc1NC(=O)COC(=O)c1ccc2c(c1)NC(=O)CS2`: the inhibition was 2.57%. On to `CC(CN1CCCCC1)OC(=O)c1ccc(Cl)cc1` (centres undefined), for which the inhibition is -0.49%. For the compound `Cc1[nH]c2ccccc2c1-c1csc(NC(=O)CSCCO)n1`, the inhibition is 23.2%. Regarding `Cc1[nH]c2ccccc2c1-c1csc(NC(=O)CN2CCOCC2)n1`, the inhibition is 35.5%.

Take `Cc1ccc(CNC(=O)COC(=O)c2cc3c(s2)CCC(C)C3)cc1` (centres undefined): the inhibition is 0.58%. Regarding `C#CCOCCOCCOCCNc1nc(N2CCN(C(=O)Cn3cc(CCCN=C(N)N)nn3)CC2)nc(N2CCN(C(=O)[C@H](CCCCN)n3cc(CCCC)nn3)CC2)n1`, the inhibition is 10.3%. For the compound `O=C(NC1CC1)c1scc2c1OCCO2`, the inhibition is -3.94%. With `COc1cc(NC(=O)C/C(C)=N/NC(=O)C(OC)c2ccccc2)c(OC)cc1Cl` (centres undefined), the inhibition is 7.44%. Take `COc1ccc(CC(=O)N/N=C(\C)CC(=O)Nc2ccc3c(c2)OCCO3)cc1OC`: the inhibition was 8.47%. `COC(C(=O)Nc1ccc(NC(=O)C(OC)c2ccccc2)cc1)c1ccccc1` (centres undefined): the inhibition was 0.71%.

Regarding `COc1ccc(CNC(=O)C/C(C)=N/NC(=O)Cc2ccc(OC)c(OC)c2)cc1`, the inhibition is 9.86%.

With `CC(=O)NC(C)Cc1cn(Cc2ccccc2)c2ccccc12` (centres undefined), the inhibition was 19.1%.

With `COC(=O)c1sc(NC(=O)c2cccc([N+](=O)[O-])c2)c(C(N)=O)c1C`, the inhibition was 9.65%.

As for `Cc1ccccc1CNCCCSc1ncccn1`, the inhibition was 11.1%. For `COc1ccc(CN2CCCCCC2)c(C)c1C`, the inhibition is 12.7%. In the case of `CC(C)(C)c1cc2nc(N)nc(N)n2n1`, the inhibition is 8.32%. Take `O=C(Nc1ccccc1Cl)c1ccc(COc2ccc3c(c2)CCC3)cc1`: the inhibition is 20.5%. `CN(C(=O)CC(NC(=O)c1ccccc1Cl)c1ccccc1)c1ccccc1` (centres undefined): the inhibition was 12.8%. With `COc1cc2ccc3c(CCN(C)C)cc(OC)c(OC)c3c2cc1OC`, the inhibition is 6.37%.

Take `COc1cc2cccc(OC)c(=O)c2c(O)c1OC`: the inhibition is 2.12%. For `CC(=O)Nc1ccc(S(=O)(=O)Oc2ccccc2N2CCCCC2)cc1`, the inhibition was 2.71%.

(Values after PubChem BioAssay AID1903 (Southern Research Specialized Biocontainment Screening …, 2009).)
